Potency and affinity values are given separately. Calls of active or inactive are those of the source. No cut-off is given here; in the data, nearly all actives have IC50 up to about 0.98 µM.
Each compound was assayed against Calcium-dependent protein kinase 1 (Plasmodium falciparum (isolate 3D7)) (UniProt P62344) (assay: PfCDPK1 kinase inhibitors, biochemical, TCAMS library (AID 1159585;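 note: inhibitors leave more ATP so luminescence rises with inhibition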)). Details: recombinant PfCDPK1, Kinase-Glo ATP depletion luminescence.
Calcium-dependent protein kinase 1 (Plasmodium falciparum (isolate 3D7)), sequence (P62344 whole entry, looked up): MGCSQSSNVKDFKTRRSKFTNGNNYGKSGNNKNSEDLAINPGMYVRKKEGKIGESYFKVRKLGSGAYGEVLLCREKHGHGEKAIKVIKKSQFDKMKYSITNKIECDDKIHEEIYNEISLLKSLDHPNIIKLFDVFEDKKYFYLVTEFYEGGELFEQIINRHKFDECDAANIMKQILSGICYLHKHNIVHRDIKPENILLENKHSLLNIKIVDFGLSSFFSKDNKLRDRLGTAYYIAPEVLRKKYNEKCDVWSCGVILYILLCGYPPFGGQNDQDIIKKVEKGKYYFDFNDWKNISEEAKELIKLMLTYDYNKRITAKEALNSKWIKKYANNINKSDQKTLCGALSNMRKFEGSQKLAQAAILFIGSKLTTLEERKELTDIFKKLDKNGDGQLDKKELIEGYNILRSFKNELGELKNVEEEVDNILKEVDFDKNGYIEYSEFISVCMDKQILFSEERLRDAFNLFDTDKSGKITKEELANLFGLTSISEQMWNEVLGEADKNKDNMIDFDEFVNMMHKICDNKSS

outcome, inactive:
CCCCNCc1ccc(-c2nc(CN(Cc3ccc(Cl)c(Cl)c3)S(=O)(=O)c3ccc(NC(C)=O)cc3)cs2)cc1, CC(=O)Nc1nc(C(=O)Nc2cccc(-c3ccc4c(cnn4CC4CC4)c3)c2)cs1, CCc1c[nH]c2c(N3CCCC3=O)cc(C(=O)N[C@@H](Cc3ccccc3)[C@H](O)CNC(C)(C)CCCC(C)C)cc12, Nc1ncnc2cc(-c3cccc(S(N)(=O)=O)c3)sc12, COc1cc(F)c2ncc(Cl)c(C(O)CN3CCC(NC(=O)c4ccc5c(n4)NC(=O)CO5)CC3)c2c1 (centres undefined), CCN(CC)C(=S)N=Nc1c(O)[nH]c2c(C)cccc12, CCCCCCCCCn1c(NCc2cc(Cl)ccc2O)nc2ccccc21, CCCC(CNCc1cccc(C)c1)CNc1cc(=O)c2ccccc2[nH]1 (centres undefined), CCOc1ccc(-c2nonc2NC(=O)c2cccs2)cc1OCC, COc1ccc2nccc([C@@H](O)CN3CCC(NCc4[nH]c5ccccc5c4F)CC3)c2c1, CCc1c(CCNCCCCCCNCCc2ccc(OC)c(OC)c2CC)ccc(OC)c1OC, COc1ccc2nccc(NN=Cc3ccc(F)cc3)c2c1, COc1ccc(-c2ccccc2CNC2Cc3ccccc3C2)cc1S(=O)(=O)NCCN1CCCC1, Cc1ccc(N/C(N)=N/c2ncccc2OCc2c(F)cccc2Cl)cc1, Cc1nc(N)nc(N)c1-c1ccc(Br)cc1, CN(C)CCN(C)Cc1ccc(-c2ccc(NC(=O)c3cccc(Cl)c3)cc2)cc1, CN1CCN(c2cc(NC(=O)c3ccc(-c4ccc(Cl)cc4)cc3)ccc2Cl)CC1, O=C(NCCCCN1CCN(c2cccc3c2OCCO3)CC1)c1ccc(NC(=O)c2cc(Cl)cc(Cl)c2)cc1, O=C(COc1ccc(Cl)c(Cl)c1)NCCCCCN1CCCN(C(=O)Nc2cc(Cl)cc(Cl)c2)CC1, CCN(CCCN1CCCCC1)c1cc(C)nc(Nc2cc(Br)ccc2C)n1, COc1ccc(-c2ccc(Nc3cccc(S(=O)(=O)CCN4CCC(CCN(C)C)CC4)c3)nc2)cn1, O=C(Nc1cccc(-c2csc(-c3nc4ccccc4[nH]3)c2)c1)c1ccoc1, CC(C)CNC(=O)c1cncc(-c2cccc(CNC3Cc4ccccc4C3)c2)c1, CN(Cc1cccc(O)c1)C1CCCN(c2cc(NC(=O)c3ccc(F)cc3)ccn2)C1 (centres undefined), COCCNCc1ccc(-c2cccc(CN(C(=O)NCCc3ccccc3)C3CCN(Cc4ccccc4)CC3)c2)cc1, O=C(NCc1cccc(CN2CCOCC2)c1)c1cc(Br)cc(N2CCN(c3ccncc3)CC2)c1, CC(Oc1c(C2CCN(CCCCNC(=O)c3ccc(-c4ccc(Cl)cc4)cc3)CC2)ccc2c1CCCC2)C(N)=O (centres undefined), CCn1ncc(Cl)c1CN(C)S(=O)(=O)c1ccc(Br)cc1, NS(=O)(=O)c1ccc(CNC(=O)c2cnc3c(O)cccc3c2Nc2cccc(NC(=O)c3ccc(Cl)c(Cl)c3)c2)cc1, CC(C)C[C@H]1C(=O)N[C@H](C2Cc3ccccc3C2)C(=O)N1[C@@H](C(=O)Nc1ccccc1OCc1ccccc1)c1ccc(F)cc1F, COc1ccc(CN(C)CCCOc2ccc(NC(=O)c3cccc4c(=O)c5cccc(C)c5[nH]c34)cc2)cc1OC, CCCC1N=C(N)N=C(N)N1c1ccc(OC)cc1 (centres undefined), OCc1ccc2nc3c(cc2c1)-c1cccc2cccc-3c12, COc1ccc(C)c(Nc2ccnc(Nc3ccc(-c4cnc[nH]4)cc3)n2)c1, Cc1[nH]c(C)c(-c2ccc(OCc3ccccc3)cc2)c(=O)c1Br, CCOc1ccc2nc(C)cc(NN=Cc3cccnc3)c2c1, CN(C)CCNC(=O)c1ccc(-c2cnc3ccc(NCc4ccc(Cl)c(Cl)c4)nn23)cc1, COc1cccc(NC(=O)c2cc([N+](=O)[O-])ccc2NC(=O)CN2CCc3ccccc3C2)c1, CCNC(=O)NC1CCN(Cc2c(-c3cccs3)nc3ccccc3c2C(=O)N[C@@H](C)C2CCCCC2)CC1
